About 83,000 compounds went through this panel and 20% of them were active in at least one assay; those are over-represented in the sample as a whole.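 96-well plates, one dose, 48 hours. Percent growth reported; active if below 10.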 Calls of active or inactive are those of the source.

The first experiment relates to DU-145 prostate. Kind of experiment: NCI-60 one-dose screen, 48 h (100 = growth as untreated, 0 = no growth, -100 = all killed). Particulars: 10 µM unless noted.
In the case of `CCOC(=O)Nc1ccc2nc(Sc3ccc(Cl)cc3)sc2c1`, the growth is 35.8% (inactive).
On to `COc1cc(C2CC(c3cccc(Nc4ccnc5cc(Cl)ccc45)c3)=NN2C=O)cc(OC)c1OC` (configuration not stated), for which the growth is -2.32% (active).
On the same count and under the same terms, then `c1cn2cc(-c3ccc4ncn(C5CCCCC5)c4c3)nc(-c3ccc4c(c3)ncn4C3CCCCC3)c2n1`, with -59.1% (active).

A further experiment concerns K-562 leukemia. The description is as above. Particulars: 10 µM unless noted.
For the compound `Clc1nnc2c3ccccc3ccn12`, the growth was 102% (inactive).
Consider `COc1ccc(-c2nn(C(=O)NCCN(C)C)cc2-c2ccncc2)cc1Cl`, for which the growth was 16.5% (inactive).
The same measure, in the same setting: the same measure for `CCN1C(=O)N(CC)C2C1NN=c1s/c(=C\c3ccco3)c(=O)n12` (configuration not stated): 11.5% (inactive); for `CC(C)N(C(=S)SSC(=S)N(C(C)C)C(C)C)C(C)C`: 73.3% (inactive).
On to `CC(C)=CC[C@@H]1CC2(CC=C(C)C)C(=O)C(OC3(C(=O)c4ccccc4)C(=O)C4(CC=C(C)C)C[C@@H](CC=C(C)C)C(C)(C)C(CC=C(C)C)(C4=O)C3=O)(C(=O)c3ccccc3)C(=O)C(CC=C(C)C)(C2=O)C1(C)C` (some centres not stated), for which the growth was 4.86% (active).
Turning to `CCCCCCCCCCCCCCCC1=NCCN1`, the growth was 3.78% (active).
Same read-out and setting: then `COc1cc([N+](=O)[O-])cc(OC)c1OC`, with 101% (inactive); and `NNC(=O)CSc1nc2scc(-c3ccccc3)c2c(=O)n1-c1ccccc1`, with 89.9% (inactive); and `C=CCN(CC#N)CC=C`, with 102% (inactive).
Still for that read-out and setting: then `CCOC(=O)Cn1c(-c2nonc2NC(=O)c2ccccc2F)nc2ccccc21`, with 31.3% (inactive); and `CCCCCCCOc1cccc(/C=C2\N=C3SCCCN3C2=O)c1`, with 90.4% (inactive).
As for `Cc1c2c(cc3c1[nH]c1ccccc13)C=NCC2`, the growth was 62.3% (inactive).
Still for that read-out and setting: the same measure for `COc1cc(OC)c(Cl)cc1N`: 95.5% (inactive); for `CS(=O)(=O)c1ccc(C(=O)Nc2ccc(Cl)c(-c3ccccn3)c2)c(Cl)c1`: 13.8% (inactive).
In the case of `Cc1cc([N+](=O)[O-])c(C)cc1N`, the growth is 100% (inactive).
In the case of `COc1cnc2c(c1)C(=O)c1c-2n(CCCN2CCNCC2)c(=O)c2cc(Cl)ccc12`, the growth is -75.8% (active).
The same measure, in the same setting: the same measure for `COc1cc(/C=C2\CN(C(=O)OC(C)(C)C)C/C(=C\c3ccc(O)c(OC)c3)C2=O)ccc1O`: 80.1% (inactive); for `CCN1C(=O)C(C)C=C(C)C=C1C` (configuration not stated): 95.3% (inactive); for `COCc1nc(NS(=O)(=O)c2ccc(N)cc2)nc(C)c1Br`: 98% (inactive).
Still for that read-out and setting: then `O=c1c2cc(Br)cc(Br)c2nc(-c2ccc(Cl)cc2)n1/N=C\c1ccccc1F`, with 72.1% (inactive); and `CCCCCCCCCCCCCC1=NC(C)(C)CN1C(C)C`, with -49.5% (active).
Same read-out and setting: the same measure for `CCC(=O)OCc1ccc(OC)cc1`: 94.4% (inactive).
For `Fc1ccc(-c2cnc3nonc3n2)c(F)c1`, the growth was 68% (inactive).
On to `O=S(=O)(Nc1ccc2ccccc2c1)N1CCCCC1`, for which the growth was 41.4% (inactive).
On the same count and under the same terms, then `CCn1c(Cc2ccccc2Nc2c(Cl)cccc2Cl)nnc1SCC(=O)Nc1cccc(OC)c1`, with 62.6% (inactive); and `CCN(CC)CC(=O)Nc1c(C)ccc(N)c1C`, with 128% (inactive).
As to `C=C1C[C@@]2(C)C(CC[C@]3(C)C2CC=C2C4CC(C)(C)C[C@@H](OC(=O)/C(C)=C\C)[C@]4(C(=O)O)CC[C@]23C)C(C)(C)C1=O` (some centres not stated), the growth was 1.39% (active).
Still for that read-out and setting: then `C=C1C(=O)O[C@H]2[C@H]1CC/C(COC(=O)NCc1cccc(OC)c1)=C\CC[C@@]1(C)O[C@@H]21`, with 4.46% (active); and `CCCCOc1nc2ccccc2cc1/C=C/c1cc(/C=C/c2cc3ccccc3nc2OCCCC)n(-c2ccccc2)n1`, with 99% (inactive).
As to `CCCCc1nc(Cl)c(C2CC(c3ccc(S(N)(=O)=O)cc3)=NN2c2cc(Cl)cc(Cl)c2)[nH]1` (configuration not stated), the growth is 16% (inactive).
Same read-out and setting: then `O=C(N/N=C\c1cc(Br)ccc1O)c1ccncc1`, with 20.3% (inactive).
In the case of `CC(C)C/C=C/C=C/C(=O)N[C@@H](CC(N)=O)C(=O)N[C@@H]1C(=O)N[C@H](c2ccc(O)cc2)C(=O)N[C@H](CCCN)C(=O)N[C@H]([C@@H](C)O)C(=O)N[C@H](c2ccc(O)cc2)C(=O)N[C@H](c2ccc(O)cc2)C(=O)N[C@H]([C@H](C)O)C(=O)N[C@H](Cc2ccccc2)C(=O)N[C@H](CCCN)C(=O)N[C@H](c2ccc(O[C@H]3O[C@@H](CO)[C@@H](O)[C@@H](O)[C@H]3O[C@@H]3O[C@H](CO)[C@H](O)[C@H](O)[C@@H]3O)cc2)C(=O)N[C@H]([C@H](C)O)C(=O)N[C@H](c2ccc(O)cc2)C(=O)NCC(=O)N[C@H](CC(C)C)C(=O)N[C@H](C)C(=O)N[C@H](c2ccc(O)c(Cl)c2)C(=O)O[C@@H]1C(N)=O`, the growth is 30.8% (inactive).
Still for that read-out and setting: then `CN(C)c1ccc(/C=C\c2cccc[n+]2C)cc1`, with 21% (inactive); and `COC(=O)CSc1ccc(Cl)cc1`, with 89.6% (inactive); and `S=C(S)Oc1cccc2cccnc12`, with 90.8% (inactive).
In the case of `O=C1NN(C(=O)c2ccccc2)C(c2ccc(Cl)c(Cl)c2)=C/C1=C\c1ccccc1[N+](=O)[O-]`, the growth was 15.1% [6.75 µM] (inactive).
For the compound `CCOC(=O)Nc1ccc2nc(Sc3ccc(Cl)cc3)sc2c1`, the growth was 21% (inactive).
Turning to `COc1cc(C2CC(c3cccc(Nc4ccnc5cc(Cl)ccc45)c3)=NN2C=O)cc(OC)c1OC` (configuration not stated), the growth is 19.4% (inactive).
The same measure, in the same setting: then `c1cn2cc(-c3ccc4ncn(C5CCCCC5)c4c3)nc(-c3ccc4c(c3)ncn4C3CCCCC3)c2n1`, with -4.74% (active).

The values are drawn from PubChem BioAssay (NCI).
